# “And” between values parts separate entries of the source, which are not always exact repeats. Equal values may be shown once. Among all 150,000 compounds or so, about 6,500 (4.3%) were called active. Another 12% or so got no clear call; they are omitted. Shown is part of a subset that was picked to be rich in actives. A structure can be active in one record and inactive in another. Values without a mark were called inactive. Calls follow the shape of the dose curve; as a rule, active = well fitted inhibition curve with a large enough effect (not every such curve was filed as active); inconclusive = small, poorly fitted or top-dose-only effect, or another doubt; inactive = no such curve, though single readings can be large or run the other way.
# Molecular target: 15-hydroxyprostaglandin dehydrogenase [NAD(+)] (Homo sapiens) (UniProt P15428)
# Assay: qHTS Assay for Inhibitors of HPGD (15-Hydroxyprostaglandin Dehydrogenase)
# Details: purified HPGD, NADH fluorescence kinetic, PGE2 substrate; activity change, negative = inhibition: hits give low values
# Summary of the method: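 NADH formation kinetics: reaction with 30 uM PGE2 and 1 mM NAD+ (final), 20 nM enzyme, Tris-HCl pH 8 with Tween 20, after 15 min compound preincubation at room temperature. Fluorescence change, last versus first of five reads.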
# % is scaled to controls: 0 for no effect and ±100 for the full control effect; potency is read from the fitted curve at half-maximal effect.
# 15-hydroxyprostaglandin dehydrogenase [NAD(+)] (Homo sapiens), sequence (P15428 whole entry, looked up): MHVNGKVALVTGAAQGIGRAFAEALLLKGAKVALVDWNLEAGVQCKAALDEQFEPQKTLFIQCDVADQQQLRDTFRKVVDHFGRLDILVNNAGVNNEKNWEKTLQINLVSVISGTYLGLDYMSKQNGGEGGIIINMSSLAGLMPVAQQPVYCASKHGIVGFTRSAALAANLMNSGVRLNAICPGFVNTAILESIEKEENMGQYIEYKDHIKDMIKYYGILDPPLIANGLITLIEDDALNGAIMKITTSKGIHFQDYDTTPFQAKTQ
Compound,"activity change, negative = inhibition",Potency
CNC(=O)CN1C(=O)c2ccccc2S1(=O)=O,0.566%,
O=C(c1ccc(Cl)c(Cl)c1)N1CCCC1,,20 µM (active)
CC(=O)c1sc(N/N=C\c2ccc(C)cc2)nc1C,-20.1%,
CCCCCNC(=O)c1cccnc1SCC(=O)Nc1ccccc1OC,,10 µM (active)
CCCCC1S/C(=N/N=C/c2cccs2)NC1=O (stereo not drawn),-7.59%,
Cc1ccc(C(=O)/C=C/Nc2ccc(S(=O)(=O)Nc3onc(C)c3C)cc2)cc1,-26.4%,
O=C(CSc1nc(-c2ccccc2)cs1)Nc1cccc([N+](=O)[O-])c1,-24.6%,
O=C(NNC1CC(=O)N(c2cccc(Cl)c2)C1=O)c1cccnc1 (stereo not drawn),-13.5%,
CCOc1ccc(NC(=O)c2ccc(CSc3nnnn3C)cc2)cc1,-4.67%,
COc1ccc2c(c1)c(=O)c(C(=O)c1ccc(Cl)cc1)cn2CC(=O)Nc1ccc(F)cc1,-6.67%,
CC(C)Nc1nnc(SCC(=O)c2c[nH]c3ccccc23)s1,-16.2%,
O=C(Nc1ccc2nc3n(c(=O)c2c1)CCCCC3)c1ccccc1Cl,-20.5%,
C/C(=C\c1ccccc1)C1NC(=O)c2c(sc3c2CCCC3)N1 (stereo not drawn),-3.55%,
Cc1cc(C)cc(NC(=S)NCc2ccc(F)cc2)c1,-19.9%,
COc1ccc(-n2c(C)csc2=S)cc1,-9.23%,
O=C(Cc1ccc2c(c1)CCCC2)Nc1ccccc1Cl,,3.16 µM (active)
COC(=O)c1nc2ccccc2s1,0.316%,
COc1cccc(NC(=S)NCc2ccccn2)c1,-28.2%,
Cc1ccc(C(=O)N/C(=C/c2cccnc2)C(=O)O)cc1,-13.7%,
COC(=O)c1ccc(NCC(=O)c2ccccc2)cc1,,17.8 µM (active)
N#Cc1ccccc1NC(=O)c1cccc(COc2ccc(Cl)cc2Cl)c1,-14.4%,
O=C(CN1C(=O)/C(=C\c2ccccc2F)SC1=S)Nc1nc2ccccc2s1,-21.2%,
COc1ccc(-c2[nH]ncc2/C=N/NC(=O)c2cc(Br)ccc2O)c(OC)c1,-16.3%,

Compound,"activity change, negative = inhibition",Potency
CCCCN(CC)C(=S)Nc1ccc2nc3n(c(=O)c2c1)CCCCC3,-1.94%,
COc1ccc(/C=C/C(=O)c2ccc(NS(=O)(=O)c3ccc(C)cc3)cc2)cc1O,-19.9%,
S=C(NCCc1ccccc1)NCc1ccccc1Cl,-18.9%,
COc1ccc(CNC(=O)CN(Cc2ccc(Cl)cc2)S(C)(=O)=O)cc1,-5.79%,
O=C(CSc1nc(-c2ccco2)cc(C(F)(F)F)n1)NCc1cccs1,-3.58%,
O=C(NC(CC(=O)N1CCN(c2ccccc2)CC1)c1ccccc1)c1ccccc1Cl (stereo not drawn),-5.04%,
O=C(Cn1nnc(-c2ccccc2)n1)NCc1ccc2c(c1)OCO2,-12.6%,
COc1ccc(C(=O)CSc2nnc(NC(=O)C3CC(=O)N(c4cccc(OC)c4)C3)s2)cc1 (stereo not drawn),-4.45%,
Cc1ccc(C(=O)N2CCN(C(=O)N3CCOCC3)CC2)cc1,3.86%,
C(=N/Nc1cc(N2CCOCC2)nc(N2CCOCC2)n1)/c1ccccc1,-6.61%,
CCOc1ccc(-n2c(N)c(C(=O)NCC3CCCO3)sc2=S)cc1 (stereo not drawn),,8.91 µM (active)
O=C(CN1CCN(c2ccc(O)cc2)CC1)Nc1cc(S(=O)(=O)N2CCOCC2)ccc1Cl,-5.21%,
Cc1cc(Cl)ccc1NC(=S)N1CCC(C(N)=O)(N2CCCCC2)CC1,-9.28%,
O=C(O)c1c(Br)c(Br)c(Br)c(Br)c1C1c2ccc(O)cc2Oc2cc(O)ccc21,,2.51 µM (active)
CC(C)CNC(=O)CC(NCC(C)C)C(=O)O (stereo not drawn),-6.89%,
O=C(NCc1ccco1)C1(c2ccc(Cl)cc2)CCCC1,-8.03%,
CCSC(C)CC1C/C(=N/O)c2c(C)noc2C1 (stereo not drawn),,25.1 µM (active)
Cc1ccc(-c2n[nH]c(=S)n2/N=C/c2cc3c(cc2[N+](=O)[O-])OCO3)cc1,,1.58 µM (active)
CCn1c(=O)cc(SCC(=O)NCc2ccc3c(c2)OCO3)c2ccccc21,-4.58%,
N#Cc1cccc(CS(=O)(=O)c2nnnn2-c2cc(C(F)(F)F)cc(C(F)(F)F)c2)c1,-8.91%,
C=CCN1C(=O)C(Cc2ccc(OCC)cc2)SC1=Nc1ccc(C(=O)O)cc1 (stereo not drawn),-8.9%,
CCOc1c(Br)cc(/C=C2\C(=O)N(CCC#N)N=C2C)cc1OC,,5.01 µM (active)
CC(C)(C)NC(=O)C(=O)NCc1ccncc1,-2.72%,

Compound,"activity change, negative = inhibition",Potency
C=CC1=C2C=C(C3CC3)N(C(CO)CO)C=C2C(=O)C(C)(OC(=O)c2ccco2)C1=O (stereo not drawn),-2.61%,
Nc1nnc(SCC(=O)OCc2ccc(Cl)c(Cl)c2)s1,-17.6%,
CC(C)CNC(=S)Nc1ccc(F)cc1,-4.13%,
O=C(Nc1nc2ccccc2s1)c1ccc2c(c1)OCO2,-20.6%,
CCc1ccc(NC(=O)CC2C(=O)NCCN2C(=S)Nc2ccccc2)cc1 (stereo not drawn),-10.9%,
O=C(NNC(=S)Nc1ccc(Br)cc1Cl)c1ccco1,-15.2%,
OCCNCCOc1ccc(Cl)c(Cl)c1,-9%,
C=CCOC(=O)NC(c1ccc(F)c(F)c1)C(C(=O)COC)C(=O)OC (stereo not drawn),-10.1% and -9.32%,
CCOC(=O)NC(=O)C(=CNc1cccc(OC)c1)C(=O)NC(=O)OCC,-21.8%,
Cc1c(NC(=O)c2cccnc2)c(=O)n(-c2ccccc2)n1C,4.69% and -0.99%,
O=C(NCCOc1ccccc1Cl)C(=O)Nc1ccccc1,-2.3%,
O=c1[nH]c(-c2cccs2)nc2ccccc12,,15.8 µM (active)
CC(=O)[C@H](C(c1ccccc1)N1CCOCC1)N1CCOCC1 (stereo partly drawn),-6.44%,
O=C(c1cncc(Br)c1)N1CCN(c2ccc([N+](=O)[O-])cc2)CC1,-27.4%,
N#C/C(=C/c1cccc([N+](=O)[O-])c1)c1nnc2n1CCCCC2,,20 µM (active)
CCOC(=O)c1sc(NC(=O)c2ccncc2)nc1C,-16.2%,
CCN(C(=O)COc1cccnc1[N+](=O)[O-])C1CCS(=O)(=O)C1 (stereo not drawn),-10.7%,
COc1ccc(CC(=O)Nc2ccc(C(=O)NC(C)(C)C)cc2)cc1,-10.9%,
COc1ccc(-n2nnnc2-c2nc3ccccc3s2)cc1,-14.9%,
O=C(O)C[C@@H]1NC(=O)[C@H](Cc2ccccc2)NC1=O,-8.82%,
Cc1nc2ccccc2n1CC(=O)N/N=C/c1cccs1,-4.95%,
O=C(CSc1nnc2ccccn12)c1ccccc1,78.8%,
Cc1ccc(S(=O)(=O)C2C(=O)NC3(C)CC2c2ccccc2O3)cc1 (stereo not drawn),-19.6%,

Compound,"activity change, negative = inhibition",Potency
CCOc1ccc(N2C(=O)CC(N(O)c3ccccc3)C2=O)cc1 (stereo not drawn),-7.04%,
Cc1cc(C(=O)OCC(=O)Nc2nnc(C(C)C)s2)c2ccccc2n1,-10.9%,
Cc1ccc(CC2S/C(=C(/C#N)C(=O)N3CCOCC3)N(c3ccccc3)C2=O)cc1 (stereo not drawn),-13.9%,
COc1ccc2c(c1)CCc1c(C(=O)N3CCc4ccccc4C3)noc1-2,,17.8 µM (active)
CCOc1cc(C(=O)OCC(=O)Nc2cccc(C)c2)ccc1OCC(=O)N1CCOCC1,-18.5%,
CCCSc1nc2[nH]ncc2c(=O)[nH]1,-15.8%,
COc1ccc(NS(=O)(=O)c2ccc(NC(C)=O)cc2)cc1OC,-1.98%,
CCOc1ccc2nc(NC(=O)c3cc([N+](=O)[O-])ccc3N3CCOCC3)sc2c1,-5.12%,
Cn1cnc([N+](=O)[O-])c1Nc1ccccc1O,-2.73%,
CCOc1cc(C(=S)N2CCOCC2)ccc1O,,12.6 µM (active)
Nc1nc(SCC(=O)NNc2c(Cl)cc(Cl)cc2Cl)n[nH]1,,35.5 µM (active)
Cc1c(Cl)cccc1NC(=O)CC1SC(=NCC2CCCO2)NC1=O (stereo not drawn),-12.3%,
CC(Cc1ccccc1)C(=O)N(C)Cc1ccccc1 (stereo not drawn),-12.5%,5.01 µM (active)
CCCc1nnc(NC(=O)CN2C(=O)c3ccccc3S2(=O)=O)s1,,14.1 µM (active)
O=C(CSC1CC(=O)N(CCc2ccccc2)C1=O)Nc1ccc(Cl)cc1 (stereo not drawn),-11.7%,
Cc1nn(-c2ccccc2)c(Cl)c1C(=O)Nc1ccccc1,,14.1 µM (active)
O=C(CSc1nnc2scc(-c3ccc(F)cc3)n12)NCc1ccco1,-3.23%,
Cc1cc(=O)[nH]c(SCc2cc(Cl)ccc2OC(F)F)n1,,14.1 µM (active)
O=c1ccn(Cc2ccccc2Cl)cc1,0.459%,
COCc1c(C(=O)N/N=C/C2CC=CCC2)nnn1-c1nonc1N (stereo not drawn),-10.3%,
Cc1nn(-c2ccccc2)c(C)c1NC(=O)CCl,-8.71%,
O=C(/C=C/c1ccc([N+](=O)[O-])cc1)NCCSCc1ccco1,-22.9%,
O=C(OCC#CCSc1nnc(-c2ccncc2)o1)c1sc2ccccc2c1Cl,,20 µM (active)

# — PubChem BioAssay AID894 (National Center for Advancing Translational Sciences (NCATS), 2007)
